This is an account of results in PubChem BioAssay AID933 (National Center for Advancing Translational Sciences (NCATS), 2007).

“And” between values parts separate entries of the source, which are not always exact repeats. Equal entries are not always repeated. Results filed as inconclusive are left out. The source made the active and inactive calls. The call rests on the fitted dose curve; in most records, active means well fitted activation curve with a large enough effect in the signal ratio, with a control signal flat; inconclusive means small, poorly fitted or top-dose-only effect, or a change in a side signal; inactive means flat fitted curve, though single readings scatter; the % refers to the signal ratio.
Potency means the concentration at half of the fitted maximal effect.

The target in this test is Thyrotropin receptor (Homo sapiens) (UniProt P16473). As to the kind of experiment: Secondary Concentration-Response Assay for Agonists of the Thyroid Stimulating Hormone Receptor: HTRF Activity Detection.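 On activation: HEK 293 cells stably expressing human TSHR with RO 20-1724 phosphodiesterase inhibitor; % of control where 0% means no effect.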 Conditions: HEK293-TSHR cells, cAMP HTRF ratio, 30 min; series mostly up to 91.7 µM; activation: at the top concentration. An excerpt: NIH Chemical Genomics Center [NCGC]
Thyrotropin receptor (Homo sapiens), sequence (P16473 whole entry, looked up): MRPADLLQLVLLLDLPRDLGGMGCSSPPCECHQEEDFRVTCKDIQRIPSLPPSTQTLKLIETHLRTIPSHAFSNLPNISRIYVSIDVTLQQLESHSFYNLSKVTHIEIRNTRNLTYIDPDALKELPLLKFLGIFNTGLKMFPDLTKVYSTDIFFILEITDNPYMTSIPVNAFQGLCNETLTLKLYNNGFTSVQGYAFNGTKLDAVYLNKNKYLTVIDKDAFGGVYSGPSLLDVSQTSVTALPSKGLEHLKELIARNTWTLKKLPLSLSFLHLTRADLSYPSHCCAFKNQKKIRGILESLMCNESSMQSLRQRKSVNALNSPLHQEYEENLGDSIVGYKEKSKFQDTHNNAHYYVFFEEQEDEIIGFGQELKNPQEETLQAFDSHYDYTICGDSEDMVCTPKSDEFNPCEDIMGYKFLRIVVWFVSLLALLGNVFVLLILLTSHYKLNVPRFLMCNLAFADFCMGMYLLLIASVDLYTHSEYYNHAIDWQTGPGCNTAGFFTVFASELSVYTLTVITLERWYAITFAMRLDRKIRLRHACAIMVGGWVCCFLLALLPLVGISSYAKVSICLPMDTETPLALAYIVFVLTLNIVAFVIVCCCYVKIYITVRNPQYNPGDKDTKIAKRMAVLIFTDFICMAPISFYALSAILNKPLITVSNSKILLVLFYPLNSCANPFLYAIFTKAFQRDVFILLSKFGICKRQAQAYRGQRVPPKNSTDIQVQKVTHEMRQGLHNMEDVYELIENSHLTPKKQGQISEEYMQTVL
NIH Molecular Libraries Screening Centers Network [MLSCN]
PI Name: Dr. Marvin Gershengorn, NIH
Confirmation of Thyroid Stimulating Hormone Receptor Agonists
TSH is an alpha/beta heterodimeric glycoprotein hormone secreted from the anterior pituitary gland which belongs to the glycoprotein hormone family. The actions of TSH are mediated by a seven-transmembrane receptor, which upon TSH binding couples preferentially to the G-alpha (s) protein (Gs), resulting in activation of adenylate cyclase and increase in cyclic adenosine 3', 5' monophosphate (cAMP). The TSH receptor (THSR) is mainly expressed in thyroid follicular cells and regulates their growth and function. Recombinant TSH is used to activate TSHR in patients with thyroid cancer receiving thyroid hormone suppression therapy and to screen for residual tumor after surgery, but it is expensive and must be administered intramuscularly. An orally active small molecule TSHR agonist would serve as an invaluable research tool for studying TSHR pharmacology and physiology, and would have multiple advantages in therapeutic settings. However, no selective small molecule agonist of the TSH receptor exists, and no small molecule screen for TSHR agonists has ever been reported.
A confirmatory assay of putative TSHR agonists was conducted on a different TSHR transfected HEK 293 cell line, using an orthogonal detection technology to measure cAMP stimulation: antibody-based Homogeneous Time Resolved Fluorescence (HTRF).
NCGC Assay Protocol Summary:
Homogeneous Time Resolved Fluorescence (HTRF) cAMP Assay. HEK 293 cells stably transfected with a vector containing the TSHR and maintained under hygromycin selection were obtained from the laboratory of Dr. Marvin Gershengorn. Compounds were assayed using a HTRF cAMP detection kit (Cisbio) on the TSHR transfected cell line. Briefly, 750 cells were plated in 2.5 ul/well of complete media (DMEM containing 10 % FCS, and 100 uM RO 20-1724) in 1536 well solid bottom white plates and 23 nl/well compound in DMSO solution or controls was added. Following 30 minute incubation at room temperature, 2.5 ul/well of labeled d2 cAMP and 2.5 ul/well of anti-cAMP antibody (both diluted 1:20 in lysis buffer) were added to each well using a flying reagent dispenser (Aurora Discovery, San Diego) . Plates were measured using the Envision plate reader (PerkinElmer, Boston, MA) with excitation at 330 nm and emissions of 615 nm and 660 nm.
Keywords: Thyroid-stimulating hormone TSH, TSHR, TSHR agonist, quantitative high throughput screening, qHTS, HTS, probe identification, CNG, cAMP, cyclic nucleotide gated ion channel PubChem
For orientation: Time-resolved FRET reads energy transfer from a long-lived donor to a nearby acceptor.
Take `COc1ccc(/C=C2/C(=O)NC(=O)N(Cc3ccco3)C2=O)cc1COc1ccc(NC(C)=O)cc1`: the “activation” value is 1.65% (inactive).

For the compound `O=C1C2C3CCCC3=C3CCCC3C2C(=O)N1c1cccc(Cl)c1` (stereo not given), the “activation” value is 1.67% (inactive).

As for `O=C1c2ccccc2NC(c2cc(Br)c3c(c2)OCO3)N1Cc1ccco1` (stereo not given), the “activation” value is 12.2% (inactive).

As to `COc1cc(C2Nc3ccccc3C(=O)N2c2ccc(Cl)cc2)c(Cl)cc1OCC(=O)O` (stereo not given), the “activation” value was 0.666% (inactive).

Regarding `CN(Cc1ccco1)C(=O)Cn1c(=O)oc2cc(S(=O)(=O)NCc3ccccc3)ccc21`, the activation was 0.961% [at 0.00035 µM] (inactive).

Take `Cc1sc2ncn(/N=C/c3cn(-c4ccccc4)nc3-c3ccccc3)c(=O)c2c1C`: the “activation” value is 0.971% (inactive).

On to `COc1cc(C2Nc3ccccc3C(=O)N2c2ccccc2)c(Br)cc1OCC(=O)O` (stereo not given), for which the “activation” value is 0.259% (inactive).

Take `COc1cccc(OCc2cc(C3Nc4ccccc4C(=O)N3c3ccccc3)ccc2OC)c1` (stereo not given): the “activation” value is 1.73% (inactive).

As to `COc1ccc(C2Nc3ccccc3C(=O)N2Cc2ccccc2)cc1COc1ccc(C(N)=O)cc1` (stereo not given), the “activation” value is 17.6% (inactive).

As for `COc1ccc(C2Nc3ccccc3C(=O)N2Cc2ccco2)cc1COc1ccc(N)cc1` (stereo not given), the “activation” value is 30.9% (inactive).

With `COc1ccc(C2Nc3ccccc3C(=O)N2Cc2ccccc2)cc1COc1ccc(F)cc1` (stereo not given), the “activation” value was 16.4% (inactive).

`COc1ccc(C2Nc3ccccc3C(=O)N2Cc2ccco2)cc1COc1cccc(NC(C)=O)c1` (stereo not given): the “activation” value is 8.92% (inactive).

With `COc1ccc(CNCc2ccccc2)cc1COc1ccc(NC(C)=O)cc1`, the “activation” value is 8.06% (inactive).

Consider `COc1ccc(-c2cc(C(F)(F)F)nc(SCCC(=O)N3CCOCC3)n2)cc1`, for which the activation is 0.123% [at 0.00035 µM] (inactive).

Take `COc1ccc(C2Nc3ccccc3C(=O)N2CCc2ccc(Cl)cc2Cl)cc1COc1ccc(NC(C)=O)cc1` (stereo not given): the “activation” value is 2.61% (inactive).

As for `COc1ccc(O)c(C2Nc3ccccc3C(=O)N2Cc2ccccc2)c1` (stereo not given), the “activation” value was 4.83% (inactive).

On to `O=C1C2C3CCCC3=C3CCCC3C2C(=O)N1c1ccccc1Cl` (stereo not given), for which the “activation” value was 0.928% (inactive).

Turning to `O=C1c2ccccc2NC(c2ccccc2)N1Cc1ccco1` (stereo not given), the Potency entry was “inactive”.

In the case of `COc1ccc(CN(Cc2ccccc2)C(=O)CN2CCN(C)CC2)cc1COc1ccc(NC(C)=O)cc1`, the “activation” value is 8.23% (inactive).

On to `CCCN1C(=O)c2ccccc2NC1c1ccc(OC)c(COc2ccc([N+](=O)[O-])c(C)c2)c1` (stereo not given), for which the “activation” value is 1.36% (inactive).

In the case of `COc1ccc(C2Nc3ccccc3C(=O)N2Cc2ccco2)cc1COc1ccccc1F` (stereo not given), the “activation” value was 0.526% (inactive).

For the compound `O=C1c2ccccc2NC(c2ccccc2O)N1Cc1ccco1` (stereo not given), the “activation” value was 0.199% (inactive).

Regarding `COc1ccc(C2Nc3ccccc3C(=O)N2Cc2ccco2)cc1COc1ccc(NC(C)=O)cc1` (stereo not given), the Potency is 15.8 µM (active).

For `COc1ccc(C2Nc3ccc(NC(=O)CO)cc3C(=O)N2Cc2cccc(Cl)c2)cc1COc1ccc(NC(C)=O)cc1` (stereo not given), the Potency was 5.62 µM (active).

Consider `COc1cc2c(N3CCOCC3)cc(O)c(CC(=O)Nc3ccccc3)c2cc1OC`, for which the activation was 0.478% [at 0.00035 µM] (inactive).

Turning to `COc1ccc(C2Nc3ccccc3C(=O)N2Cc2ccccc2)cc1COc1ccc(NC(C)=O)cc1` (stereo not given), the Potency was 7.08 µM (active) and 3.55 µM (active).

Regarding `COc1ccc(N2C(=O)c3ccccc3NC2c2ccc(OC)c(Cn3nnc4ccccc43)c2)cc1` (stereo not given), the “activation” value was 2.15% (inactive).

In the case of `O=C(CN(c1ccc2c(c1)OCCO2)S(=O)(=O)c1ccccc1)NCc1ccco1`, the activation was -0.333% [at 0.00035 µM] (inactive).

For the compound `O=C(c1cc(Br)ccc1O)N(Cc1ccco1)Cc1cccs1`, the “activation” value is 6.91% (inactive).

In the case of `CCOc1cc(C2Nc3ccccc3C(=O)N2c2ccccc2)ccc1O` (stereo not given), the “activation” value is 1.67% (inactive).

As to `CCOc1ccc(S(=O)(=O)NCc2ccccc2Cl)cc1C(N)=O`, the “activation” value is 1.35% (inactive).

`COc1ccc(C(=O)O)cc1COc1ccc(NC(C)=O)cc1`: the “activation” value was 8.56% (inactive).

As for `COc1ccc(C2Nc3ccccc3C(=O)N2Cc2ccccc2)cc1COc1ccc([N+](=O)[O-])cc1` (stereo not given), the “activation” value was 1.19% (inactive).

Regarding `COc1ccc(C2Nc3ccccc3C(=O)N2c2ccc(Cl)cc2)cc1Cn1cc([N+](=O)[O-])cn1` (stereo not given), the “activation” value was 0.476% (inactive).

For the compound `COc1ccc(C2Nc3ccccc3C(=O)N2Cc2ccccc2)cc1COc1ccc([N+](=O)[O-])c(C)c1` (stereo not given), the “activation” value is 1.38% (inactive).

For `COc1ccc(C2Nc3ccccc3C(=O)N2Cc2ccccc2)cc1COc1cccc(C(F)(F)F)c1` (stereo not given), the “activation” value was 6.58% (inactive).

For `COc1ccc(-c2nc3ccccc3c(=O)n2Cc2ccccc2)cc1COc1ccc(NC(C)=O)cc1`, the Potency is 8.91 µM (active).

As for `CCOC(=O)N1CCC(NC(=O)c2ccc(CNS(=O)(=O)c3ccc(F)cc3)cc2)CC1`, the activation is 0.984% [at 0.00035 µM] (inactive).

For the compound `COc1ccc(CN(Cc2ccccc2)C(=O)c2ccc(OC)cc2O)cc1`, the Potency is 31.6 µM (active).

In the case of `CCc1ccccc1NC1=NCC(=O)N1Cc1ccc(OC)cc1`, the activation is 0.0927% [at 0.00035 µM] (inactive).
